“And” between values parts separate entries of the source, which are not always exact repeats. Equal values may be shown once. Out of some 16,000 compounds screened, about 5,700 (36%) were called active. Inconclusive results (about 24%) are left out. This is one part of the list. Unmarked numbers belong to inactive results. Calls come from the whole dose curve; as a rule, active = well fitted curve in the direction sought with a large enough effect; inconclusive = small, poorly fitted or top-dose-only effect, or effect the other way; inactive = no such curve, though single readings can be large or run the other way.
target: Cytochrome P450 1A2 (Homo sapiens) (UniProt P05177); assay: Cytochrome panel assay with activity outcomes; conditions: recombinant CYP, pro-luciferin dealkylation, luminescence, p450-cyp1a2; series mostly up to 57.1 µM; activity, negative = inhibition: at the top concentration
% is set by controls: 0 for no effect and ±100 for the full control effect.

Cytochrome P450 1A2 (Homo sapiens), sequence (P05177 whole entry, looked up): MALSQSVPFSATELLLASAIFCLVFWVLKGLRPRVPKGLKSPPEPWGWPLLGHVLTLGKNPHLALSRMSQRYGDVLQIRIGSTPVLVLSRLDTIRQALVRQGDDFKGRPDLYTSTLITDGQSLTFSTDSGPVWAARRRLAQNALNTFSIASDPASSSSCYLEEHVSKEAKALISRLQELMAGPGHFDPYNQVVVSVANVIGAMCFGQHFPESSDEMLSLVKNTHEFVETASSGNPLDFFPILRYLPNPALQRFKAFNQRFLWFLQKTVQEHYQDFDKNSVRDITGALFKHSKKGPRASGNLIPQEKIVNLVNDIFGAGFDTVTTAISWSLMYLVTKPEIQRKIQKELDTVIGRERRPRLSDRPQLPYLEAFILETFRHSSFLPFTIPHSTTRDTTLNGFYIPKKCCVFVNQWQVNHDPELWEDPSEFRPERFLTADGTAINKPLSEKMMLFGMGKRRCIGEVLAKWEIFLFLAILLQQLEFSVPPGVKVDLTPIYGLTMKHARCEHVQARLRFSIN

SMILES	activity, negative = inhibition	AC50
CCOC(=O)N1CCN(C(=O)c2oc3ccc(S(=O)(=O)N4CCCCC4)cc3c2C)CC1	-2.68%	–
Nc1nc(-c2ccccc2)c(-c2ccccc2)s1	–	2.82 µM (active)
COc1ccc(/C=C2\SC(=O)N(CCNC(=O)C3CC(=O)N(c4ccccc4)C3)C2=O)cc1 (stereo not drawn)	-15.8%	–
O=C(NCc1cccnc1)[C@@H]1[C@@H](C(=O)O)[C@H]2CC[C@@H]1O2	-11% [at 11.4 µM]	–
O=C(NCC1CCCO1)c1ccc(CS(=O)(=O)Cc2ccc(F)cc2)o1 (stereo not drawn)	-11.4%	–
CN(C)C(=O)N1CCCC(C(=O)NCCc2ccccc2)C1 (stereo not drawn)	8.15%	–
CC(=O)c1c(C(C)=O)c(C)n(NC(=O)c2ccncc2)c1C	8.59%	–
Cc1cc(N2C(=O)C(O)=C(C(=O)c3cccs3)C2c2cccc(O)c2)no1 (stereo not drawn)	-1.3%	–
C=CCOc1c(Br)cc(CNc2ccc(NC(=O)C(C)C)c(OC)c2)cc1OC	–	15.8 µM (active)
Nc1ccn([C@@H]2O[C@H](COC(=O)C34CC5CC(CC(C5)C3)C4)[C@@H](O)[C@@H]2O)c(=O)n1	-18.7% [at 2.29 µM]	–
CCn1c(=O)c2c(nc3n2CCS3)n(C)c1=O	-29%	–
Cc1noc(C)c1-c1nccc(NCc2ccccc2)n1	–	0.794 µM (active)
O=C(CNS(=O)(=O)c1ccc(Br)s1)N1CCC(N2CCCCC2)CC1	-3.52%	–
CNc1nc(-c2c(C)noc2C)nc2ccccc12	–	0.0501 µM (active)
COc1ccc(-c2coc3cc(OC)cc(O)c3c2=O)cc1	–	3.16 µM (active)
NC(N)=NNC(=O)C(=O)O	-1.69% [at 11.4 µM]	–
Cn1nc(C(F)(F)F)c(/C=N/OC(=O)c2ccc(Cl)cc2)c1Cl	–	12.6 µM (active)
O=C(N/N=C/c1ccco1)/C(=C/c1cccc([N+](=O)[O-])c1)NC(=O)c1ccccc1	–	inactive
CCCS(=O)(=O)N1CCCC(C(=O)NCC2CCCO2)C1 (stereo not drawn)	-17.1%	–
CCS(=O)(=O)c1ccc2c(c1)N(S(C)(=O)=O)CC(C(=O)NCCOC)O2 (stereo not drawn)	2.25%	–
c1ccc2sc(NC3=NCN(C4CCCCCC4)CN3)nc2c1	-20.1%	–
CC(=O)NS(=O)(=O)c1ccc(NC(=S)NC(=O)C(C)(C)C)cc1	3.06%	–
Cn1c(/C=N/NC(=O)c2ccccc2Br)nc2ccccc21	–	2.51 µM (active)
O=c1cnc2cnc(N3CCOCC3)nc2n1Cc1cccs1	–	2.51 µM (active)

SMILES	activity, negative = inhibition	AC50
CC(=O)NCCNc1ncnc2ccc(-c3ccc4c(c3)OCO4)cc12	–	0.501 µM (active)
O=C(Oc1ccccc1)N1CCC2(CCCN(c3ccccn3)C2)CC1	–	20 µM (active)
COc1ccc(/C=N/NC(=O)c2cc(-c3ccc(C)cc3C)nc3ccccc23)cc1COC(C)=O	6.8%	–
CSC(=N)N	-5.29%	–
O=C(O)CC(O)C(=O)O (stereo not drawn)	-6.27%	–
O=C(O)[C@@H](O)Cc1ccccn1	-9.06% [at 11.4 µM]	–
COc1ccc(/C=C/C(=O)NCc2cn(C)nc2C)cc1COc1ccc(Br)cc1	-26.8%	–
Cn1cccc1C(=O)N1CCC2(CCCN(Cc3ccccc3)C2)CC1	-2.19%	–
O=C(Nc1cccc(OC(=O)c2ccco2)c1)c1ccco1	–	22.4 µM (active)
Cc1cnc(CNc2cc(-c3ccccc3Cl)ncn2)cn1	–	15.8 µM (active)
CSc1ccc(S(=O)(=O)Nc2ccc3c4c(cccc24)CC3)cc1	–	25.1 µM (active)
Nc1[nH]n2c(=O)c3c(nc2c1N=Nc1ccccc1)CCCC3	–	5.62 µM (active)
Cc1ccc(CSc2nnc(-c3ccncc3)n2CC2CCCO2)cc1 (stereo not drawn)	-21.2%	–
O=C(/C=C\c1ccc2c(c1)OCO2)c1ccc(F)cc1	-4.56% [at 11.4 µM]	–
O=C(C[C@@H](c1ccccc1)N1CCCCC1)c1ccccc1	–	1.26 µM (active)
COc1cc(/C=C(\C#N)C(=O)c2ccc(O)c(O)c2)cc(I)c1O	–	15.8 µM (active)
COc1cc(C)nc(N2CCCC(C(=O)Nc3cc(Cl)ccc3OC)C2)n1 (stereo not drawn)	–	3.55 µM (active)
CC(=O)C[C@H](c1ccc([N+](=O)[O-])cc1)c1c(O)c2ccccc2oc1=O	–	inactive
CC(C)NC(=O)N1CC[C@@]2(CCCN(S(=O)(=O)c3ccccc3)C2)C1	-2.4%	–
COc1cccc(Cn2c(=O)c(-c3cn(C)c4ccccc34)nc3cncnc32)c1	–	1 µM (active)
CCCn1nc(C(=O)NCC(C)(C)N2CCOCC2)c2ccccc2c1=O	-25.2%	–
COc1ccc(-n2c(=O)c(-c3ccc(F)cc3)nc3cncnc32)cc1	-21.4%	–
N=C(N)SCCc1ccc(CCSC(=N)N)cc1	-3.85%	–
N#Cc1c(Cl)cccc1-n1ccnc1	–	1 µM (active)

SMILES	activity, negative = inhibition	AC50
O=C(N/N=C/c1cccnc1)c1ccc([N+](=O)[O-])cc1	–	5.01 µM (active)
CC(C)(C)NC(=O)Cn1nnc(-c2ccccc2NC(=O)c2cnccn2)n1	-21.1%	–
Cc1occc1C(=O)NNC(=O)c1ccc(F)cc1	-12.3%	–
Cc1ccc(-c2csc(N3CCC(NS(=O)(=O)c4ccc5c(c4)OCCO5)CC3)n2)cc1	–	5.01 µM (active)
CC(N)=NCCCC[C@H](N)C(=O)O	-6.11%	–
Cc1ccc(S(=O)(=O)N[C@H]2COC(=O)[C@@H](C)COC(=O)[C@H](C)NC(=O)C/C=C\[C@H]2C)cc1	-11.4% [at 11.4 µM]	–
CN(C/C=C\c1ccccc1)Cc1cccc2ccccc12	–	2 µM (active)
O=C(NCc1ccccc1)C(c1ccc(F)cc1)N(Cc1ccco1)C(=O)c1ccccn1 (stereo not drawn)	4.4%	–
Cc1cc(N2CCOCC2)ncc1[N+](=O)[O-]	–	10 µM (active)
Cc1cc2nnc(SCC(=O)OC(C)C)n2c2ccccc12	–	14.1 µM (active)
O=C(c1ccccc1)c1ccc2nc(-c3ccc(NC(=O)c4ccccc4F)cc3)[nH]c2c1	-13.1%	–
COc1ccc(Oc2ncc3nc(-c4cccs4)c(=O)n(Cc4cccc(OC)c4)c3n2)cc1	-16.1%	–
C1CNCCOCCNCCN1	–	inactive
CCn1nnnc1SCC(=O)NC1CCCC1	-18%	–
Cc1ccc(NC(=O)c2cc([N+](=O)[O-])ccc2NCc2cccnc2)cc1Cl	–	0.126 µM (active)
CCCN(C/C=C\I)[C@@H]1CCc2cccc(O)c2C1	–	2.51 µM (active)
CNC(C)c1cc(OC)ccc1OC (stereo not drawn)	-6.45%	–
O=C(O)CC12C[C@H]3C[C@@H](CC(O)(C3)C1)C2	-11.2% [at 11.4 µM]	–
O=C(CN1CCCCC1)Nc1nnc(-c2ccc([N+](=O)[O-])cc2)s1	-14.5%	–
Cc1cc2nc3[nH]c4c(Cl)cc(Cl)cc4c3nc2cc1C	–	0.631 µM (active)
CN(Cc1ccco1)c1ncnc2ccc(-c3cccc(C#N)c3)cc12	–	0.501 µM (active)
COc1cc(/C=C/C(=O)O)cc(S(=O)(=O)NCCCO)c1OC	-10.6%	–
Cc1nc(NC(N)=S)sc1C(=O)Nc1ccccc1	–	8.91 µM (active)
CC1Cc2ccccc2N1C(=O)C1CCCCN1S(=O)(=O)c1ccccc1 (stereo not drawn)	-7.61%	–

SMILES	activity, negative = inhibition	AC50
COc1ccccc1CNC(=O)C/C(C)=N/NC(=O)Cc1ccccc1	-20.9%	–
CN(C)c1ccnc(-c2cccc(NS(C)(=O)=O)c2)n1	–	1.58 µM (active)
Cc1n[nH]c(=O)nc1NCc1ccccc1Cl	-20%	–
Cc1cc(C(=O)CC#N)c(C)n1CC(F)(F)F	–	15.8 µM (active)
CC(C)Oc1ccc2ccccc2c1C=O	–	1.12 µM (active)
COc1ccc(C(=O)NCC(=O)OCc2cccc(Br)c2)cc1	–	6.31 µM (active)
COc1ccccc1NC(=O)CN1CCN(c2ccccc2F)CC1	–	25.1 µM (active)
CC(C)CO/N=C1/C[C@@H](O)[C@@H](O)[C@@H]2[C@@H]3C(=O)N([C@@H](C)c4ccccc4)C(=O)[C@H]3CC[C@H]12	4.53% [at 11.4 µM]	–
CCOC(=O)CCN1C(=O)[C@H]2[C@@H]3[C@H](O)[C@H](O)CC(=O)[C@H]3CC[C@H]2C1=O	-2.79% [at 11.4 µM] and -9.9% [at 11.4 µM]	–
COc1ccc(CNc2ccnc(-c3ccccc3Cl)n2)c(OC)c1	–	5.01 µM (active)
CCn1c(SCC(=O)NC2CCCCC2)nnc1-c1cc2cccc(OC)c2o1	–	8.91 µM (active)
Cc1cc2c(c(=O)o1)[C@H](O)[C@H]1O[C@@H]1C2=O	2.69% [at 11.4 µM]	–
O=C(N1CCOCC1)N1CCN(c2ccccc2)CC1	-12.8%	–
O=C(O)[C@@H]1C[C@@H](C(=O)O)N1	–	31.6 µM (active)
CCN(CC)CCNC(=O)c1ccc(Cl)c(S(=O)(=O)Nc2ccccc2OC)c1	-18.8%	–
Cc1cnc2cc(Cl)ccc2c1SCC(=O)O	-2.26% [at 2.29 µM]	–
COCCOC(=O)C1=C(C)NC(=O)N(C(C)=O)C1c1ccc(Cl)cc1 (stereo not drawn)	-20.4%	–
COc1ccc(NC(=O)N2CC[C@@]3(CCCN(C(=O)c4cnccn4)C3)C2)cc1	-18.8%	–
CCN(CC)c1ccc(NC(=O)c2cnn(CC)c2)cc1	-3.68%	–
CCn1c(O)c(/C=N/N=C2CCCC2)c2ccc(C3=NNC(=O)CC3)cc21	-21%	–
O=C1C=C(NCCc2cc(Br)c(O)c(Br)c2)C(=O)c2ncccc21	–	3.16 µM (active)

Reference: PubChem BioAssay AID1851 (National Center for Advancing Translational Sciences (NCATS), 2009)
